# The whole screen tested about 50,000 compounds, of which about 800 (1.6%) showed an effect of 50% or more. Shown is part of a subset that was picked to be rich in strong results.
# Molecular target: Bcl-2-like protein 10 (Homo sapiens) (UniProt Q9HD36)
# Assay: TR3 peptide-Bcl-B binding displacers, biochemical primary FP assay, phenotype converters (AID 1240);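 note: 0% = Bcl-B with tracer peptide and DMSO and 100% = tracer peptide lacking Bcl-B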
# Conditions: GST-Bcl-B / FITC-TR3 peptide fluorescence polarization; stronger effect = higher value; compound at 3.75 mg/L
# Bcl-2-like protein 10 (Homo sapiens), sequence (Q9HD36 whole entry, looked up): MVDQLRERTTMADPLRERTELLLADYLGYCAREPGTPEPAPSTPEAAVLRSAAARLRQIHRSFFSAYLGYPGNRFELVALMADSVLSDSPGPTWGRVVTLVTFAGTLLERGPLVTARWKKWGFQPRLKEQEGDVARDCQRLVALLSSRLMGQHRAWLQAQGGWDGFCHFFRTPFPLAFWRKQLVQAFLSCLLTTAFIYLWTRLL
row,Compound,displacement
1,Cc1cccc(OCCn2cc(/C=C3/SC(=S)N(C)C3=O)c3ccccc32)c1,15.1%
2,CCNC(=O)/C=C/c1cn(-c2ccccc2)nc1-c1ccccc1,9.4%
3,NC(=O)c1cccc(N=Cc2cc(Cl)cc(Cl)c2O)c1,145%
4,O=C(Nc1cc(Cl)cc(Cl)c1)c1ccc(CN2CCc3ccccc3C2)cc1,-3.7%
5,C=CCNC(=O)CN(c1ccc(OC)cc1OC)S(=O)(=O)c1ccc(C)cc1,8.5%
6,COc1ccc(/C=C2\SC(=O)N(CCC(=O)Nc3ccccc3C)C2=O)cc1OC,79.4%
7,Cc1nnc(SCC(=O)Nc2ccc3c(c2)oc2ccccc23)s1,-8.5%
8,O=c1[nH]c(=O)n(-c2ccccc2F)c(O)c1C=Nc1ccc(Cl)cc1,-1.4%
9,O=C(N/N=C/c1ccccc1Cl)c1ccccn1,-9.6%
10,CC(=O)NC1=NC(=O)/C(=C/c2ccc(C)cc2)S1,118%
11,COc1ccc(N2C(=O)NC(=O)/C(=C/c3cn(CCOc4ccccc4OC)c4ccccc34)C2=O)cc1,87.6%
12,O=C1NC(=O)N(c2ccc(Br)cc2)C(=O)/C1=C/c1ccc(-c2cccc([N+](=O)[O-])c2)o1,138%
13,Cc1cc(C=C2C(=O)c3ccccc3C2=O)c(C)n1-c1ccc(N2CCOCC2)cc1,0.7%
14,CCc1cc(C)cc(OCCOc2ccc([N+](=O)[O-])cc2/C=C2/SC(=S)N(C)C2=O)c1,20.5%
15,CCc1nnc(NC(=O)C2CCCC2)s1,-7.8%
16,CC(=O)c1cc2c(N)c(C(=O)c3ccc(Br)cc3)sc2nc1C,10.1%
17,C=CCN1C(=O)/C(=C\c2ccc(OCc3ccc(Br)cc3)c(OC)c2)SC1=S,-11.3%
18,COc1ccc(Cl)cc1NC(=O)c1cc(-c2cccs2)nc2ccccc12,8.5%
19,CCOc1ccc(NC(=O)CC2S/C(=N\N=C(/C)c3cccc(NC(C)=O)c3)NC2=O)cc1 (stereo unspecified),-11%
20,COc1ccc(OC(C)C(=O)Nc2ccc(N(C)C)cc2)cc1 (stereo unspecified),9.1%
21,COc1cc(/C=c2/sc3nc4ccccc4n3c2=O)ccc1OCc1nn[nH]n1,5.2%
22,CCOC(=O)C1=C(N)Oc2c(ccc3ccccc23)C1c1ccc(OC)cc1 (stereo unspecified),108%
23,O=C(Nc1ccc(Cc2ccncc2)cc1)c1ccc(-c2ccc(Br)cc2)o1,109%

row,Compound,displacement
1,CCOC(=O)C1=C(C)N=c2s/c(=C\c3ccc(N4CCOCC4)o3)c(=O)n2C1c1ccc(SC)cc1 (stereo unspecified),-55.4%
2,CN1C(=O)NC(=O)/C(=C/c2ccc(-c3ccc(Cl)cc3Cl)o2)C1=O,72.6%
3,CCCOc1cccc(C(=O)Nc2ccc(F)c([N+](=O)[O-])c2)c1,13.4%
4,CCOc1cc(C2CC(=O)NC(C)=C2C(=O)OC)cc(Br)c1OC (stereo unspecified),10.6%
5,Cc1ccc(-n2ccc(N)c(C#N)c2=O)cc1,3.3%
6,Brc1ccc2nc(N3CCNCC3)nc(-c3ccccc3)c2c1,-8.1%
7,C/C(=N/NC(=O)COc1ccc(C)cc1)c1ccc([N+](=O)[O-])cc1,1.6%
8,COCCCNc1ccc2c3c(nc(=O)n2C)-c2ccccc2C(=O)c13,139%
9,COc1ccc(Br)cc1C(=O)Nc1ccc2oc(-c3ccccc3)nc2c1,-2.9%
10,O=C(N/N=C/c1cccnc1)/C(=C\c1cccs1)NC(=O)c1ccccc1,-9.3%
11,Cc1ccccc1NC(=O)c1c(NC(=O)c2ccccc2Br)sc2c1CCCCC2,76.6%
12,CN1CCO/C1=C(C#N)\C=C1/C(=O)N(c2c(Cl)cccc2Cl)c2ccccc21,67.6%
13,CC1=NN(C(N)=S)C2(O)CC3C(C12)C3(C)C (stereo unspecified),7.5%
14,COc1ccc(/C=c2/sc3nc(-c4ccc(C(C)(C)C)cc4)nn3c2=O)cc1,11.3%
15,O=C1NC(=O)/C(=C\c2ccc(O)cc2)S1,1.8%
16,O=C(O)c1cccc(-c2ccc(C=C3C(=O)c4ccccc4C3=O)o2)c1,-2.7%
17,CCOC(=O)c1sc(NC(=O)COc2ccc(Cl)cc2C)c(C(=O)OCC)c1C,-5.1%
18,Cc1ccc(/C=N\N2CCN(c3ccccc3)CC2)cc1,-3.9%
19,Cc1ccccc1CNC(=O)CN(c1ccc(Oc2ccccc2)cc1)S(C)(=O)=O,7.2%
20,O=C(c1cccc(I)c1)N1CCN(c2ccccn2)CC1,6.9%
21,CC(=O)C1=C(O)C(=O)N(C)C1c1ccccc1[N+](=O)[O-] (stereo unspecified),2.8%
22,COc1ccc(Cc2noc(COc3ccc(Cl)cc3)n2)cc1,2.7%
23,CSc1ccc(/C=N/S(=O)(=O)CCc2ccccc2)cc1,-7.7%

row,Compound,displacement
1,CCn1nnnc1-c1ccc(OC)c(S(=O)(=O)Nc2ccc(Br)cc2)c1,58.3%
2,Cc1cccc(CN2CCN(Cc3ccncc3)CC2)c1,-1.1%
3,CCCCOc1ccc2c3c(cccc13)C(=O)c1ccccc1-2,176%
4,COc1ccccc1N=Cc1c(O)n(-c2ccccc2Cl)c(=O)[nH]c1=O,-6.6%
5,COc1ccc(/C=C/C(=O)/C=C/c2ccc(N(C)C)cc2)cc1,-3%
6,O=C(Nc1ccc(I)cc1)c1ccc(Cl)cc1Cl,6.9%
7,O/N=C/c1cn(-c2ccccc2)nc1-c1ccccc1,10%
8,Cc1cc(/C=C2/SC(=S)NC2=O)c(C)n1-c1ccc(F)cc1,-6.4%
9,CCC(C)(C)C1CCc2c(sc(NC(=O)c3cnccn3)c2C(=O)OC)C1 (stereo unspecified),6.1%
10,COC(=O)CCN1C(=O)/C(=C\c2ccc(C)cc2)SC1=S,0.6%
11,COc1cc(/C=C2\SC(N)=NC2=O)cc(OC)c1,-9.9%
12,COC(=O)c1sc(NC(=O)c2c(-c3c(Cl)cccc3Cl)noc2C)c(C#N)c1C,3.1%
13,C[N+]1=C(CC(=O)Nc2ccccc2Cl)c2ccccc2CC1(C)C,1.4%
14,Cc1ccc(/C=C(\C#N)c2nc(-c3cccc(Br)c3)cs2)o1,164%
15,CCOC(=O)c1ccc(N2C(=O)NC(=O)/C(=C/c3ccc(OC)c(OC)c3)C2=O)cc1,-4.2%
16,O=C(Cn1cc(/C=C2/C(=O)NC(=S)N(c3ccccc3F)C2=O)c2ccccc21)Nc1ccccc1,30.7%
17,Cc1cc(NS(=O)(=O)c2ccc(NC(=O)C(Cl)(Cl)Cl)cc2)nc(C)n1,1.3%
18,CCOC(=O)C1=C(C)N=c2s/c(=C\c3ccco3)c(=O)n2C1c1ccccc1 (stereo unspecified),16.5%
19,O=S(=O)(c1ccc(C=Nc2ccc(Br)cc2)cc1)c1ccc(C=Nc2ccc(Br)cc2)cc1,-8.7%
20,COc1cc(C=C2C(=O)c3ccccc3C2=O)ccc1OCc1ccc(I)cc1,-11.5%
21,Cc1cc(C)c(-c2nn(-c3ccccc3)cc2C=O)c(C)c1,10.9%
22,CC(=O)NC1=NC(=O)/C(=C\c2ccc(C(C)(C)C)cc2)S1,11.4%
23,O=S1(=O)CCC(NC(=S)N/N=C/c2cccc3ccccc23)C1 (stereo unspecified),5.1%

row,Compound,displacement
1,Cc1ccccc1/C=C1/SC(=Nc2ccc(F)cc2)NC1=O,7.8%
2,C/C(O)=C/c1nc2ccc([N+](=O)[O-])cc2nc1/C=C(/C)O,17.3%
3,CN(C)c1ccc(C2/C(=C(\O)c3ccc(F)cc3)C(=O)C(=O)N2CCCCCC(=O)O)cc1 (stereo unspecified),9.1%
4,COc1ccc(-c2nc(NC(=O)c3ccccc3F)sc2-c2ccc([N+](=O)[O-])cc2)cc1,13.6%
5,O=C1c2ccccc2-c2c(NC3CCCCC3)c(=O)[nH]c3cccc1c23,150%
6,CC(C)(C)c1ccc(/C=C2\NC(=S)NC2=O)cc1,-20.2%
7,CC(C)(C)c1cc(C2=C(Cl)C(=O)c3ccccc3C2=O)cc(C(C)(C)C)c1O,6.9%
8,C/C(=C\C(=O)c1ccc(C)cc1)Nc1ccc(I)cc1,7.2%
9,COC(=O)CN1C(=O)/C(=C/c2ccc(OCc3ccccc3Cl)c(OC)c2)SC1=S,10.3%
10,O=C(Nc1ccc(F)cc1)c1ccco1,12.9%
11,CC(Oc1ccc2oc(-c3ccccc3)c(C(=O)O)c2c1)C(=O)O (stereo unspecified),59.2%
12,CCOC(=O)C1=C(C)N=c2s/c(=C\c3cccc([N+](=O)[O-])c3)c(=O)n2C1c1ccccc1F (stereo unspecified),138%
13,CCOC(=O)C1=C(C)N=c2s/c(=C/c3ccc(Cl)cc3)c(=O)n2C1c1ccccc1 (stereo unspecified),90.8%
14,O=C(CSc1nc(-c2ccccc2)c(-c2ccccc2)o1)Nc1nccs1,106%
15,Cc1cccc(N2C(=O)S/C(=C/c3cccc([N+](=O)[O-])c3)C2=O)c1,14.3%
16,COc1ccc(OC)c(/C=C(\C#N)c2ccc([N+](=O)[O-])cc2)c1,4%
17,c1cc2c(cc1NC1CCCCC1)OCO2,130%
18,COc1ccc(-c2nn(-c3ccccc3)cc2/C=c2\sc3nc(-c4ccc(C)cc4)nn3c2=O)cc1,8.3%
19,O=C1OC(c2ccccc2I)=N/C1=C\c1cccc([N+](=O)[O-])c1,-4%
20,O=C(CCN1C(=O)/C(=C/c2ccc(Cl)cc2)SC1=S)Nc1nccs1,14.9%
21,O=C1c2ccccc2C(=O)C1C1=CC(c2ccccc2)C(c2ccccc2)N=N1 (stereo unspecified),-10%
22,CCOC(=O)C1=C(C)N=c2s/c(=C\c3ccccc3OC)c(=O)n2C1c1ccc(C)cc1 (stereo unspecified),-2.8%
23,O=C1/C(=C\c2ccc3c(c2)OCO3)N=C(c2ccccc2)N1c1ccc(F)cc1,179%

row,Compound,displacement
1,COc1ccc([N+](=O)[O-])cc1NCc1cccnc1,3.1%
2,CCOc1ccc2ccc(OCC)c(/C=C3/SC(=S)NC3=O)c2c1,-0.8%
3,O=C(O)CCC(=O)Nc1ccc(CC(=O)O)cc1,21.4%
4,O=C(Nc1c(C(=O)N2CCOCC2)cnn1-c1ccccc1)c1cccs1,12.5%
5,CC(=O)NC1=NC(=O)/C(=C\c2ccccc2C)S1,-6.5%
6,CCCCOc1ccc(C(=O)O/N=C2/CCc3cc(OC)ccc32)cc1,2%
7,O=C1CC(N(Cc2ccc3c(c2)OCO3)C(=O)c2ccc(Cl)cc2)C(=O)N1c1ccc(F)cc1 (stereo unspecified),-2.2%
8,CC(=O)Nc1ccc2oc(-c3ccc4nc(NC(C)=O)sc4c3)nc2c1,-4.1%
9,COc1ccc(/C=C2/SC(=O)N(c3ccccc3)C2=O)c(OC)c1,5.9%
10,O=C(N(c1cccc2ccccc12)C1C=CS(=O)(=O)C1)C(F)(F)F (stereo unspecified),66%
11,O=C(Nc1ccccc1Cl)c1ccc2ccccc2n1,1%
12,CN(C)N1C(=O)c2ccc3c4c(ccc(c24)C1=O)CC3,6.4%
13,CCCC1=NN2C(=N)/C(=C/c3ccc(-c4ccc(Cl)cc4Cl)o3)C(=O)N=C2S1,74.7%
14,CCOC(=O)c1c(NC(=O)c2ccc(Cl)cc2Cl)sc(C(=O)Nc2ccccc2C)c1C,1.3%
15,Cc1cc(OCC(=O)Nc2cccc(F)c2)cc(C)c1Cl,4.1%
16,CCOc1c(I)cc(/C=C2\C(=O)ON=C2c2ccccc2)cc1OC,3.5%
17,O=C(NC1CCCCCC1)c1cccc(Cl)c1,4.5%
18,CCOC(=O)COc1ccc(/C=c2/sc3nc4cc(C)c(C)cc4n3c2=O)cc1OC,-4.4%
19,NC1=NC(=O)/C(=C/c2ccc(Cl)cc2)S1,57.4%

# — PubChem BioAssay AID1240 (Sanford-Burnham Center for Chemical Genomics, 2008)
